# Source: PubChem
# 14-3-3 PPI: modulators of human 14-3-3 gamma - Raf peptide interaction; P61981; FP, 14-3-3gamma / TMR-pS259-Raf peptide binding; inhibition, % at 40 µM; actives 0.19% (n = 160,000); AID 422; in the data active = inhibition above about 30%;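 note: 0% = protein plus tracer without compound and 100% = blank with tracer alone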
# Target sequence (P61981 whole entry, looked up): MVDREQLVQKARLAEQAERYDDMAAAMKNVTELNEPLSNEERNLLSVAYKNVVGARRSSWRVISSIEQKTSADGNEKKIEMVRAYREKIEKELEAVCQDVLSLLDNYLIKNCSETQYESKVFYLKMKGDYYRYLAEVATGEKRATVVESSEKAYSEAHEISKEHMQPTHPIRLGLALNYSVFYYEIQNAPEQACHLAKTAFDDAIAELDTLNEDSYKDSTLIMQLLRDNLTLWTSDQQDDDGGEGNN
# Numbers without * were called inactive. Many of the other results were omitted from the sample, so hits are more common in it than they were.
SMILES,14-3-3 PPI
CC12CCC3C(CCC4CCCCC43C)C1CCC2=O (centres undefined),1
CN1C(=O)C(Cc2c[nH]c3ccccc23)C(=O)N(C)C1=O,82*
Cc1cccc(-n2c(C=Cc3c[nH]c4ccccc34)nc3ccc(I)cc3c2=O)c1,-10
CC(C)OC(=O)C1C(C(=O)OC(C)C)C23c4ccccc4C2c2ccccc2C13 (centres undefined),-1
Cc1c(C(=O)O)sc(=N)n1Cc1ccccc1,-10
C=CCN1C(=O)NC(=O)C(Cc2ccc(OC)c(OC)c2)C1=O (centres undefined),0
O=C(c1cn(Cc2ccc(F)cc2)c2ccccc12)C(F)(F)F,0
CCN(c1ccccc1)c1ccc([N+](=O)[O-])c2nonc12,-67
C#CCN(C)C(C)Cc1ccccc1 (centres undefined),35*
COc1cccc(-n2c(=S)[nH]c3ccc(Br)cc3c2=O)c1,-2
CCC1(C(=O)c2ccccc2)C2c3cc(Br)ccc3OC(=O)C21C(=O)OC (centres undefined),5
CCOc1ccc(-n2c(O)c(C=NCCN3CCNCC3)c(=O)[nH]c2=O)cc1,34*
O=[N+]([O-])c1c(NCCO)ccc2nonc12,-18
COC(=O)C1=C(N)OC(C)=C(C(=O)OCc2ccccc2)C12C(=O)Nc1ccc(Br)cc12 (centres undefined),-8
CCCN(CCC)c1ccc([N+](=O)[O-])c2nonc12,-28
CN(N=O)c1ccc(O)c(O)c1,40*
CC12C=CC(C)(O1)C1C(=O)N(c3ccccc3[N+](=O)[O-])C(=O)C12 (centres undefined),-8
Cc1ccc(-n2c(O)c(C=NCCN3CCOCC3)c(=O)[nH]c2=O)cc1,1
COc1cc(CC2C(=O)N(C)C(=O)N(C)C2=O)ccc1OCc1ccccc1,9
C#CCN(C)[C@@H](C)Cc1ccccc1,-1
